# Source: PubChem (several laboratories)
# Wnt act = activators of Wnt/beta-catenin signaling; AID 743398; Wnt/beta-catenin reporter cell assay, activator, plate reader; activation, % at 9.35 µM; 1.2% of 300,000 active; in the data active = activation above about 30%, passing the limit was not always enough;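 note: 0% = neutral control wells and 100% = positive control wells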
# APOBEC3A inh = blocks human APOBEC3A ssDNA deamination | inhibition, % at 20 µM | P31941 | recombinant A3A, FAM/TAMRA ssDNA deamination fluorescence | 0.41% of 330,000 active | AID 493011;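 active = at least 40% inhibition at 20 µM here, with at most 30% in a related deaminase screen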;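 note: plate controls were A3A with DMSO for no effect and wells lacking A3A enzyme for full effect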
# Target sequence (P31941 whole entry, looked up): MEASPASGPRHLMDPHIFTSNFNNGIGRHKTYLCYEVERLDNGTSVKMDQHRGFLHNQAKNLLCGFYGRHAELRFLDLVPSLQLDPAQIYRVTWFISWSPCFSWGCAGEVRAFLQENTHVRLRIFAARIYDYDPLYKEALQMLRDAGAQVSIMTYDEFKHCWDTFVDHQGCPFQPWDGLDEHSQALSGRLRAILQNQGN
# esBAF inh = blocks esBAF chromatin remodeling in mouse ES cells; reporter increase, % at 12.5 µM; AID 602393; 2% of 350,000 active; Bmi1-luciferase knock-in reporter, 24 h; 100% = twice the neutral-well signal; in the data active = activation above about 40%;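 note: 0% = median of the plate's neutral control wells and 100% = double that signal; a rise in the Bmi1 reporter signal indicates esBAF inhibition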
# APOBEC3G inh = inhibitors of human APOBEC3G DNA deaminase; Q9HC16; recombinant A3G, ssDNA deamination FAM/TAMRA fluorescence; inhibition, % at 20 µM; 0.28% of 330,000 active; AID 493012;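 active = inhibition of at least 40% at 20 µM, with no more than 30% in the related APOBEC3A deaminase screen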;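 note: plate controls were DMSO wells with A3G for no effect and wells lacking A3G enzyme for full effect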
# MITF TRPM1 HTS = activators of MITF-driven TRPM1 promoter activity in SK-MEL-5 cells; AID 588334; SK-MEL-5 TRPM1-promoter luciferase, 24 h; % of positive control, neutral wells = 0; 0.75% of 300,000 active; activation, % at 12.5 µM;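 active = mean activation of at least 80% with every replicate also reaching 80%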;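 note: 0% = neutral control wells and 100% = parthenolide positive control wells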
# PHOSPHO1 block = inhibitors of human PHOSPHO1 phosphatase. inhibition, % at 13.3 µM. Q8TCT1. recombinant PHOSPHO1, absorbance phosphatase assay. 1.1% of 290,000 active. AID 1565; in the data active = inhibition above about 60%
# Target sequence (Q8TCT1 whole entry, looked up): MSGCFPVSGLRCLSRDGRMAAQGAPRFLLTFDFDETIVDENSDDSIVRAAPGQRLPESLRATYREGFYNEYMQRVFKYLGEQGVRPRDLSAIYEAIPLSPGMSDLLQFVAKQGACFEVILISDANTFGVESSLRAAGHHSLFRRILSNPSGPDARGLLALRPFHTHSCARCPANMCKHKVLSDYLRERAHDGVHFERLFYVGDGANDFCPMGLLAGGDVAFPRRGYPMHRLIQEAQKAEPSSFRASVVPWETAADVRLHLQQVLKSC
# Active calls of the source: *; ? = inconclusive; nt = no result shown. A selection: hits, their analogues and other compounds. The true share with any hit is near 3.6%.
SMILES,Wnt act,APOBEC3A inh,esBAF inh,APOBEC3G inh,MITF TRPM1 HTS,PHOSPHO1 block
CCOc1cc(/C=C2\C(=O)N(CCC#N)N=C2C)ccc1OCC(N)=O,0,1,nt,-2,-5,37
CCC(=O)Nc1ccc2c(c1)C(=O)N(C)C[C@H](OC)[C@H](C)CN(Cc1cncnc1)[C@@H](C)CO2,nt,nt,-6,nt,nt,nt
O=C(Nc1ccc2c(c1)OCO2)Nc1cnccn1,nt,0,?,0,54,11
CC(=O)C1=C(O)C(=O)N(c2ccccn2)C1c1ccc(Cl)cc1 (stereo unspecified),-1,-6,47*,8,38,45
CO[C@@H]1CN(C)C(=O)c2ccc(NC(=O)C3CCOCC3)cc2OC[C@@H](C)N(C(C)=O)C[C@@H]1C,nt,nt,-1,nt,nt,nt
C[C@@H]1CN([C@H](C)CO)C(=O)Cc2cc(NC(=O)Cn3cnnn3)ccc2O[C@@H]1CN(C)S(=O)(=O)c1cn(C)cn1,nt,nt,6,nt,nt,nt
c1ccc(-c2csc(N3CCCCCC3)n2)cc1,nt,1,43*,-3,55,21
COc1ccc(NC(=O)Nc2ccc3c(c2)C(=O)N([C@@H](C)CO)C[C@@H](C)[C@H](CN(C)S(C)(=O)=O)O3)cc1,nt,nt,-6,nt,nt,nt
O=C(Cc1ccccn1)NCC[C@H]1CC[C@H](NC(=O)Nc2ccc(Cl)cc2)[C@H](CO)O1,nt,nt,-4,nt,nt,nt
C=CC[n+]1c(-c2ccc(OCC)cc2)csc1NNC(=O)Nc1ccccc1,-16,-7,nt,2,6,61*
COc1ccc(-c2csc(NC(=O)C3=COCCO3)n2)cc1OC,35*,-2,66*,-5,74,nt
CCC(=O)Nc1ccc2c(c1)OC[C@@H](C)N(C(=O)NC(C)C)C[C@@H](C)[C@@H](OC)CN(C)C2=O,nt,nt,-3,nt,nt,nt
O=C(C=Cc1ccccc1)c1cccs1,8,nt,nt,nt,9,nt
CCCNC(=O)N1C[C@H](O)COC[C@@H]2O[C@@H](CC(=O)N[C@H]3CCN(Cc4ccccc4)C3)CC[C@H]21,nt,nt,3,nt,nt,nt
CCCCOc1ccc(C(=O)Nc2ccc3c(c2)OCO3)cc1,35*,5,42*,8,71,25
O=[N+]([O-])c1cccc(C(=S)N2CCN(c3ccccc3F)CC2)c1,-4,-7,nt,-9,-7,43
Cc1ccc(CNC(=O)Nc2ccccc2)cc1,21,1,46*,0,?,-16
O=C(c1ccc2ncsc2c1)N1CCN(c2cccc(C(F)(F)F)c2)CC1,1,3,46*,-5,1,nt
O=C(c1ccc2nc[nH]c2c1)N1CCN(c2cccc(C(F)(F)F)c2)CC1,3,-1,nt,-4,14,31
N#Cc1ccccc1OCC(=O)Nc1ccc2c(c1)OCO2,3,nt,65*,nt,nt,nt
O=C(C[C@H]1CC[C@@H]2[C@H](COC[C@@H](O)CN2S(=O)(=O)c2ccc(Cl)cc2)O1)N[C@H]1CCN(Cc2ccccc2)C1,nt,nt,-2,nt,nt,nt
COC(=O)N/N=C\c1ccccc1OC/C=C/c1ccccc1,2,0,49*,-9,98*,36
Cc1cc(-c2csc(NC(=O)C3=COCCO3)n2)c(C)n1C,-2,2,-4,1,19,nt
CN1C(=O)c2cc(NC(=O)Nc3ccccc3)ccc2OC[C@H]2O[C@@H](CC(=O)NC3CCC3)CC[C@@H]21,nt,nt,-3,nt,nt,nt
Cc1cccc(NC(=O)/C=C/c2cccs2)n1,nt,0,20,-6,104*,-34
SMILES,Wnt act,APOBEC3A inh,esBAF inh,APOBEC3G inh,MITF TRPM1 HTS,PHOSPHO1 block
C[C@@H]1CN([C@@H](C)CO)S(=O)(=O)c2ccc(-c3cccc(C#N)c3)cc2O[C@@H]1CN(C)C(=O)Nc1ccccc1F,nt,nt,-6,nt,nt,nt
O=C(CCNC(=O)c1ccc(Br)cc1)Nc1ccc(S(=O)(=O)N2CCOCC2)cc1,36*,-3,-8,-11,3,nt
COc1ccc(/C=C(\CC(=O)O)c2nc3ccccc3o2)cc1,5,0,69*,-5,61,4
C[C@@H]1CN([C@@H](C)CO)C(=O)c2cc(NS(=O)(=O)c3cn(C)cn3)ccc2O[C@@H](C)CCCCO[C@@H]1CN(C)C(=O)CCC(F)(F)F,nt,nt,-3,nt,nt,nt
C/C(=C\c1ccccc1)C(=O)Nc1nccs1,52*,nt,?,nt,78,34
CCOC(=O)C1CCCN(C(=O)CSCc2ccccc2)C1 (stereo unspecified),-1,5,48*,1,62,37
C[C@@H]1CN([C@@H](C)CO)C(=O)c2cc(NC(=O)Nc3cccc4ccccc34)ccc2O[C@@H](C)CCCCO[C@@H]1CN(C)Cc1ccc(C(=O)O)cc1,nt,nt,-4,nt,nt,nt
Cn1c(-c2nonc2NC(=O)c2ccc(C(C)(C)C)cc2)nc2ccccc21,nt,nt,nt,nt,nt,-24
O=c1cc(OCc2ccccc2)cc[nH]1,0,-2,1,-5,1,nt
O=C(Nc1ccccc1F)N1[C@H](CO)[C@@H]2c3ccccc3NC[C@@H]21,nt,nt,63*,nt,nt,nt
O=C(COC(=O)c1ccc(S(=O)(=O)N2CCOCC2)cc1)NC1CCCCCCC1,89*,1,5,-6,-1,-20
O=C(Nc1ccc(-c2nc3cccnc3s2)cc1)c1ccc(Cl)nc1,8,7,19,6,89*,37
COc1cc(NC(=O)c2ccc3nsnc3c2)cc(OC)c1OC,4,-1,1,-4,5,27
O=C(Nc1cccc2ccccc12)c1ccccc1,17,-2,51*,-5,55,40
c1cnc(N2CCN(c3ncnc4c3oc3ccccc34)CC2)nc1,nt,nt,nt,nt,nt,0
CC1CCN(C(=S)NCCc2ccccc2)CC1,nt,-1,nt,-4,6,88*
O=C(N=C1SCC(=O)N1c1ccccc1)c1ccco1,nt,3,46*,-1,51,-2
CC1CCN(C(=O)CCC(=O)N2CC(C)Oc3ccccc32)CC1 (stereo unspecified),-1,-3,0,-4,-8,-11
Cc1cc(C(=O)Nc2ccccc2Cc2ccccc2)no1,-8,-3,nt,-7,3,66*
Fc1ccc(CNc2ccccn2)cc1,2,-8,9,-7,4,34
C[C@@H]1CN([C@@H](C)CO)C(=O)c2cccc(NC(=O)Nc3ccccc3)c2O[C@@H]1CN(C)C(=O)Nc1cccc2ccccc12,nt,nt,5,nt,nt,nt
COc1ccc(-n2nc(C(=O)NCC(=O)N3CCC(C)CC3)c3ccccc3c2=O)cc1Cl,8,-7,47*,-6,79,23
Cc1csc(NC(=O)CSc2nc3ccccc3c3c2CCCC3)n1,0,-2,nt,-5,35,-1
CC1CC(=O)Nc2ccccc2N1C(=O)Nc1ccc(F)cc1 (stereo unspecified),39*,-3,nt,-7,nt,-5
CCCCOc1ccc(-c2ncc(Cl)cn2)cc1,-2,7,86*,7,105*,6
